Assay [1] is described as follows: ATG_GLI_CIS: Attagene CIS-FACTORIAL HepG2 Assay for human Zinc Finger Protein GLI1 (AID 2282945). As to conditions: HepG2, Attagene cis-factorial reporter mRNA, GLI element; actives raise or lower the signal. Summed up:
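HepG2 cells transiently transfected with cis-promoter multiplexed reporter units report endogenous transcription factor activity. After 24 h chemical exposure, reporter mRNA was quantified by RT-PCR, 6-FAM labelling, HpaI digestion and capillary electrophoresis, with bidirectional fitting against DMSO.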

A short description of assay [2]: ATG_GRE_CIS: Attagene CIS-FACTORIAL HepG2 Assay for human Glucocorticoid Response Elements (GRE) (AID 2282947). As to conditions: HepG2 GRE cis-reporter, Attagene multiplex mRNA; actives raise or lower the signal. Summed up: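 HepG2 cells transiently transfected with multiple cis-promoter reporter units measure endogenous TF activity; 24 h compound exposure. Reporter mRNA quantified by RT-PCR, FAM labelling, HpaI digestion and capillary electrophoresis; bidirectional fit vs DMSO baseline.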

The nature of assay [3]: ATG_ISRE_CIS: Attagene CIS-FACTORIAL HepG2 Assay for human Interferon Regulatory Factor 1 (IRF1) binding to an Interferon-Stimulated Response Element (ISRE) (AID 2282948). Conditions: HepG2 ISRE cis-reporter (Attagene), mRNA transcription readout; actives raise or lower the signal. The gist of the method:
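Quantitation relies on labelled RT-PCR fragments separated by capillary electrophoresis. Human HepG2 cells bearing cis-promoter reporter constructs were treated 24 h; DMSO served as baseline for bidirectional fitting.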

Assay [4] in a line: ATG_M_32_CIS: Attagene CIS-FACTORIAL HepG2 Assay for M32 Transcription Factor (Internal Marker) (AID 2282949).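 Also: background control marker of the multiplexed CIS panel rather than a real target.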 Conditions: HepG2 Attagene cis-factorial M32 reporter, mRNA; actives raise or lower the signal. Summed up: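 Internal background marker read-out: RT-PCR/capillary electrophoresis fluorescence of reporter transcripts from transiently transfected HepG2 cells after 24 h chemical exposure. Activity fitted bidirectionally relative to DMSO negative control.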

Assay [5] addresses Hypoxia-inducible factor 1-alpha (Homo sapiens) (UniProt Q16665). In words: ATG_HIF1a_CIS: Attagene CIS-FACTORIAL HepG2 Assay for human Hypoxia Inducible Factor 1 (HIF1A) (AID 2282951). As to conditions: HepG2 Attagene cis-factorial HIF1a reporter transcription; actives raise or lower the signal. The gist of the method:
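RT-PCR/capillary electrophoresis fluorescence readout of reporter transcripts from endogenous-TF-driven cis elements in transfected HepG2 cells, 24 h exposure; activity fitted in both directions against DMSO controls.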

Assay [6] concerns the target Hepatocyte nuclear factor 6 (Homo sapiens) (UniProt Q9UBC0). The assay is described as follows: ATG_HNF6_CIS: Attagene CIS-FACTORIAL HepG2 Assay for human Hepatocyte Nuclear Factor 6 (HNF6) (AID 2282952). As to conditions: HepG2 Attagene cis-factorial HNF6 reporter transcription; actives raise or lower the signal. Summed up: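 Reporter mRNA induction or loss in HepG2 after 24 h exposure; transient cis-MRTU transfection; fragments quantified by capillary electrophoresis; bidirectional analysis, DMSO as negative control.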

The target in assay [7] is Heat shock factor protein 1 (Homo sapiens) (UniProt Q00613). In words: ATG_HSE_CIS: Attagene CIS-FACTORIAL HepG2 Assay for human Heat Shock Transcription Factor 1 (HSE) (AID 2282953). As to conditions: HepG2 HSE cis-reporter, Attagene RNA transcription; actives raise or lower the signal. The gist of the method:
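Read-out: fluorescence of reporter-specific RT-PCR fragments separated by capillary electrophoresis. HepG2 carrying transfected cis-element reporter units; 24 h dosing; activity fitted in both directions relative to DMSO baseline.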

Assay [8] in a line: ATG_MRE_CIS: Attagene CIS-FACTORIAL HepG2 Assay for human Metal Responsive Element (MRE) (AID 2282954). As to conditions: HepG2 MRE cis-reporter transcription, Attagene multiplex; actives raise or lower the signal. Summed up: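 HepG2 cells transiently transfected with multiple cis-element reporter units measure endogenous MTF1-driven transcription. After 24 h compound exposure, reporter mRNA is quantified by RT-PCR with 6-FAM labelling, HpaI digestion and capillary electrophoresis; bidirectional fits versus DMSO.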

A short description of assay [9]: ATG_M_06_CIS: Attagene CIS-FACTORIAL HepG2 Assay for M06 Transcription Factor (Internal Marker) (AID 2282950). Conditions: HepG2 Attagene CIS-FACTORIAL M06 internal marker reporter; actives raise or lower the signal. Summed up:
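Terse: HepG2, transient MRTU transfection (FuGene 6), 24 h dosing; total RNA, oligo(dT) RT, PCR, FAM label, HpaI cut, capillary electrophoresis; bidirectional fit vs DMSO baseline; background-control endpoint.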

Drawing on PubChem BioAssay (EPA / NIEHS), this text covers outcome and AC50 for 31 compounds.

Active and inactive are the calls of the source. The calls were made as follows: active = hit-call score of the fitted dose curve at least 0.9, where 1 is the maximum; inactive = score below 0.9.

Hepatocyte nuclear factor 6 (Homo sapiens), sequence (Q9UBC0 whole entry, looked up, the tested form may be a part): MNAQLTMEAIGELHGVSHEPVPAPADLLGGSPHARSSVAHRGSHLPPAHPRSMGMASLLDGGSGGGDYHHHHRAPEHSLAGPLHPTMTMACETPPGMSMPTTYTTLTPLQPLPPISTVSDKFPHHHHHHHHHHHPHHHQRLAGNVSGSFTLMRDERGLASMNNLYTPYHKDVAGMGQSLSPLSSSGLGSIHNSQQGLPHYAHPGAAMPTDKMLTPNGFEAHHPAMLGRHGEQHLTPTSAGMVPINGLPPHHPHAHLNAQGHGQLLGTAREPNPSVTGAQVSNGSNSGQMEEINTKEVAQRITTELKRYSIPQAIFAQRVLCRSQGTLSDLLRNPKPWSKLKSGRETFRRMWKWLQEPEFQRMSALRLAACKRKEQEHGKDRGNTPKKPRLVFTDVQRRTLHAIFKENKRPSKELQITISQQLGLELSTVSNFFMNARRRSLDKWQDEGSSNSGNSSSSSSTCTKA
Hypoxia-inducible factor 1-alpha (Homo sapiens), sequence (Q16665 whole entry, looked up): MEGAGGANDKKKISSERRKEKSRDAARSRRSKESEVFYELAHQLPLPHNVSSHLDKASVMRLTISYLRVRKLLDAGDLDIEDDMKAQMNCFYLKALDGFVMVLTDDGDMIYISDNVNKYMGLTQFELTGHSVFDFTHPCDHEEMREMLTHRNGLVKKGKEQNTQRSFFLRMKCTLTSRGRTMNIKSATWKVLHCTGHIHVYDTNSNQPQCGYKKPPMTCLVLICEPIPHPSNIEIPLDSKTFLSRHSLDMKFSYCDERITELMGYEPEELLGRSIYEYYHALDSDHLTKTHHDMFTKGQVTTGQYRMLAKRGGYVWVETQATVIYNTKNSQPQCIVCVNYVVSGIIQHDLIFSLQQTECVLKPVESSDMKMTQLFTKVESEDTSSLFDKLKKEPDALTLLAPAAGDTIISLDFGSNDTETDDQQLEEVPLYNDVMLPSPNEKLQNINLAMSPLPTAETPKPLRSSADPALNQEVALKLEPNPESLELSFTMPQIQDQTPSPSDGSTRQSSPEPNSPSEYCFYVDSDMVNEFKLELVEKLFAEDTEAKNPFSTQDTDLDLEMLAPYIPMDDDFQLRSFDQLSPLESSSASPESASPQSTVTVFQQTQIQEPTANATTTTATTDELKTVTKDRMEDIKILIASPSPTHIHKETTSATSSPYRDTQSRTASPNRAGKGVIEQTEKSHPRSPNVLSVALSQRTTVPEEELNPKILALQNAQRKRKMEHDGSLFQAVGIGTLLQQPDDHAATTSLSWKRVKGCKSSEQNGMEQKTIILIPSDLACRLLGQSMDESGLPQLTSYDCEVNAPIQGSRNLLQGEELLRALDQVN
Heat shock factor protein 1 (Homo sapiens), sequence (Q00613 whole entry, looked up, the tested form may be a part): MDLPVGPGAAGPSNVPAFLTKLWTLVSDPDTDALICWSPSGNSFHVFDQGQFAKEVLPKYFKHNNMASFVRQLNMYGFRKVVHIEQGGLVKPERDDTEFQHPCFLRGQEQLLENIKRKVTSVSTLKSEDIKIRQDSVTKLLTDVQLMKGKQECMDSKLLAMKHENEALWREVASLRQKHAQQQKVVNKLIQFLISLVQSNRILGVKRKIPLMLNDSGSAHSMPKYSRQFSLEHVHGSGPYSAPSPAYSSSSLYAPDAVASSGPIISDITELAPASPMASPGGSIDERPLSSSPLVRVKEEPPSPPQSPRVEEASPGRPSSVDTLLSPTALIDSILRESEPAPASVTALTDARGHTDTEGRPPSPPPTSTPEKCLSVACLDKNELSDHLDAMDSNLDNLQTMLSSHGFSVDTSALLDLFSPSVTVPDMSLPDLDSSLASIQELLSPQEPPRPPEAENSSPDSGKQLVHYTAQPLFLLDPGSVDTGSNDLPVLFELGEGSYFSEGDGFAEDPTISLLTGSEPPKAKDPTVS

The AC50 is the concentration at which the activity in the assay is half-maximal. As to `[Cu+]`, the call in assay [1], in assay [2], in [3], in assay [4], in assay [5] and in assay [6] was inactive. Moreover, in assay [7], the compound was called inactive. The AC50 in [8] was 1.09 µM (active).

On to `Cc1cc(N)n(-c2ccccc2)n1`, for which the outcome in assay [1], in assay [3], in [4], in assay [9], in [5] and in [6] was inactive. The compound was classed as inactive in [7].

On to `O=c1cc(-c2ccc(O)cc2)oc2cc(O)cc(O)c12`, for which the outcome in [1], in assay [2], in assay [4] and in assay [6] was inactive. Besides, the half-maximal activity concentration (AC50) was 31 µM (active) in assay [3], 24.9 µM (active) in [7] and 41.1 µM (active) in assay [8].

In the case of `CC(=O)OC(C)(C)C1CC=C(C)CC1` (centres undefined), the outcome in [1], in assay [3], in assay [4], in assay [9], in assay [5] and in [6] was inactive. Moreover, the outcome in assay [7] was inactive.

Take `CCCCCCCCCO`: the compound was called inactive in [1], in assay [2], in assay [3], in assay [4], in assay [9] and in assay [7]. The outcome in assay [8] was inactive.

`CC/C(=C(\c1ccccc1)c1ccc(OCCN(C)C)cc1)c1ccccc1`: the result in assay [1], in assay [2], in assay [3], in [4], in [5] and in assay [6] was inactive. Further, the compound was called inactive in assay [7] and in [8].

As to `CCC(CC)CO`, the outcome in assay [1], in assay [3], in [4], in assay [9], in assay [5] and in assay [6] was inactive. Further, in assay [7], the compound was called inactive.

Regarding `CC(=O)CCC(=O)O`, the call in assay [1], in [2], in assay [3], in [4], in [6] and in [8] was inactive.

Take `C=C(C)C(=O)OCCC(C)OC(=O)C(=C)C` (centres undefined): the compound was classed as inactive in [1], in assay [2], in [3], in [4], in [5] and in [6]. Further, the compound was classed as inactive in [7] and in assay [8].

As for `c1ccc2scnc2c1`, the call in [1], in assay [2], in assay [3], in [4], in [9] and in [6] was inactive. For the same compound, the result in [7] and in assay [8] was inactive.

Regarding `C[C@]12CC[C@@H]3c4ccc(O)cc4CC[C@H]3[C@@H]1CC[C@@H]2O`, the outcome in [1], in [2], in assay [3], in assay [4], in [9] and in assay [6] was inactive. In addition, the call in [7] was inactive.

Take `[Na+]`: the call in assay [1], in assay [2], in assay [3], in assay [4], in [9] and in assay [6] was inactive. Also, the outcome in assay [7] and in assay [8] was inactive.

In the case of `CC/C=C\CCOC(C)OCC` (centres undefined), the result in [1], in [2], in assay [3], in assay [4], in [5] and in assay [6] was inactive. The compound was called inactive in assay [7] and in assay [8].

For `C=C(C)C(N)=O`, the compound was classed as inactive in assay [1], in [3], in [4], in assay [9], in assay [5] and in assay [6]. Further, the result in assay [7] was inactive.

With `CC/C=C\C#N`, the outcome in assay [1], in assay [2], in assay [3], in assay [4], in assay [5] and in [6] was inactive. Also, the call in assay [7] and in [8] was inactive.

For `Cc1cccc(O)c1`, the result in [1], in [2], in assay [3], in assay [4], in [9] and in [6] was inactive. Moreover, the call in assay [7] and in assay [8] was inactive.

In the case of `CC(CCO)CC(C)(C)C` (centres undefined), the compound was called inactive in assay [1], in assay [2], in assay [3], in assay [4], in assay [5] and in assay [6]. Besides, the result in assay [7] and in assay [8] was inactive.

Turning to `CC(=O)OCC=C(C)CCC=C(C)CCC=C(C)C`, the AC50 in [1] is 164 µM (active); in [3], 147 µM (active); in [7], 72.3 µM (active). Besides, the compound was called inactive in [4], in [9], in assay [5] and in [6].

For the compound `CCCCOCCOCCOCCO`, the result in [1], in assay [3], in assay [4], in assay [9], in assay [5] and in [6] was inactive. Further, the call in assay [7] and in assay [8] was inactive.

Regarding `Cc1cc(O)c2c(c1)C(=O)c1cc(O)cc(O)c1C2=O`, the compound was called inactive in assay [1], in assay [4], in assay [9] and in assay [6]. The AC50 in assay [2] is 18.5 µM (active); in [3], 36.2 µM (active); in [8] it was 18.9 µM (active).

With `CCCCC1CCCCC(=O)O1` (centres undefined), the result in assay [1], in assay [2], in [3], in [4], in assay [9] and in assay [6] was inactive. Further, the compound was classed as inactive in assay [8].

With `CCC(C)COC(=O)CC(C)C` (centres undefined), the outcome in assay [1], in [3], in assay [4], in [9], in assay [5] and in [6] was inactive. Also, the result in assay [7] was inactive.

As for `CC(C)(C)c1cccc(O)c1`, the compound was classed as inactive in assay [1], in assay [2], in [3], in [4], in assay [5] and in assay [6]. Further, the call in [8] was inactive.

In the case of `CC1=CCC(C(C)C)=CC1`, the compound was called inactive in assay [1], in assay [3], in assay [9], in [5], in [6] and in assay [7]. In addition, in assay [8], the result was inactive. In assay [4], the AC50 was 69.4 µM (active).

For the compound `N#CCCCC(C#N)CCC#N` (centres undefined), the call in assay [1], in [3], in assay [4], in assay [9], in assay [5] and in [6] was inactive. In addition, the compound was called inactive in assay [7] and in [8].

Turning to `CCOC(=O)CCCCCCCCC(=O)OCC`, the compound was classed as inactive in [1], in [3], in assay [4], in [9], in assay [5] and in assay [6]. The result in assay [7] and in [8] was inactive.

As for `CC(C)=CC(=O)O`, the call in [1], in [3], in [4], in assay [9], in assay [5] and in assay [6] was inactive. The call in [7] and in [8] was inactive.

Consider `OCCN1CCOCC1`, for which the call in [1], in [3], in assay [4], in assay [9], in [5] and in assay [6] was inactive. Also, the outcome in [7] and in assay [8] was inactive.

In the case of `NCCN1CCNCC1`, the result in [1], in [3], in assay [4], in [9], in assay [5] and in [6] was inactive. Further, the call in assay [7] and in assay [8] was inactive.

Consider `CC(O)CNCC(C)O` (centres undefined), for which the call in assay [1], in assay [3], in [4], in [9], in assay [5] and in [6] was inactive. Further, the call in [7] and in [8] was inactive.

Regarding `OC[C@@H](O)[C@H](O)[C@@H](O)[C@@H](O)CO`, the compound was called inactive in assay [1], in [3], in assay [4], in assay [9], in [5] and in assay [6]. In addition, the compound was classed as inactive in assay [7] and in assay [8].
